Measurements: PubChem BioAssay (NCATS)
Results filed as inconclusive are left out. Calls of active or inactive are those of the source. Calls follow the shape of the dose curve; as a rule, active = well fitted inhibition curve with a large enough effect; inconclusive = small, poorly fitted or top-dose-only effect; inactive = flat fitted curve, though single readings scatter.

Columns and labels:
Assay in all cases: qHTS profiling for inhibitors of Plasmodium falciparum proliferation (AID 504749); also: nearly all actives have a fitted effect of over 60% in size
Conditions in all cases: P. falciparum in erythrocytes, SYBR Green DNA, 72 h; series mostly up to 28.7 µM
[1] = tested on: CP192
In short: (§1)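 SYBR Green fluorescence of parasite DNA, read after lysis and overnight dark incubation, measured growth over 72 h in erythrocyte culture at 0.3% parasitemia and 2.5% hematocrit. Data normalised to DMSO and 0.29 uM artemisinin, with plate-drift correction.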

[2] = tested on: CP194
In short: as §1

[3] = tested on: CP201
In short: as §1

[4] = tested on: CP211
In short: as §1

[5] = tested on: CP215
In short: as §1

[6] = tested on: CP262
In short: as §1

[7] = tested on: CP266
In short: as §1

[8] = tested on: CP268
In short: as §1

[9] = tested on: CP269
In short: as §1

[10] = tested on: CP297
In short: as §1

[11] = tested on: CP305
In short: as §1

[12] = tested on: CP315
In short: as §1

[13] = tested on: CP325
In short: as §1

[14] = tested on: CP329
In short: as §1

[15] = tested on: CP335
In short: as §1

[16] = tested on: DIV14
In short: as §1

[17] = tested on: DIV17
In short: as §1

[18] = tested on: DIV30
In short: as §1

[19] = tested on: GB4
In short: as §1

[20] = tested on: PC26
In short: as §1

Measured: Potency

CC(=O)OC1CC2CCC1(C)C2(C)C (stereo not given)
inactive: all assays above
